Assay results taken from the supplement of paper PMC6897291.
Where a name gives a salt, the structure may show the parent alone.

Test system: U-2932
Assay: growth inhibition by drug plus 177Lu-lilotomab satetraxetan (1 - RLU/untreated control) (fraction); higher = stronger inhibition
Conditions: 1000 nM; time (day): 6; 177Lu-lilotomab satetraxetan 1 ug/ml
Method in brief: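 With or without 18 h pretreatment by a radiolabelled anti-CD37 antibody conjugate (~600 MBq/mg; 0.5 µg/ml RIVA, 1 µg/ml U-2932), RIVA and U-2932 cells were washed and plated at 3,000 cells/well. Pre-printed compound doses were 10/100 nM for RIVA and 10/1,000 nM for U-2932. Growth inhibition uses RealTime-Glo RLU relative to the untreated no-drug wells. The calculation is 1 − RLU/mean of 48 such wells per plate, with reads daily from day 3 after 1 h at 37°C.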

| SMILES | growth inhibition by drug plus 177Lu-lilotomab satetraxetan |
| --- | --- |
| Nc1nc2[nH]cc(CCc3ccc(C(=O)N[C@@H](CCC(=O)O)C(=O)O)cc3)c2c(=O)[nH]1 [Pemetrexed] | 0.979 |
| COc1cc2nccc(Oc3ccc(NC(=O)Nc4cc(C)on4)c(Cl)c3)c2cc1OC [Tivozanib (AV-951)] | 0.368 |
| CCC(=O)N1CCN(c2ccc(-n3c(=O)ccc4cnc5ccc(-c6cnc7ccccc7c6)cc5c43)cc2C(F)(F)F)CC1 [Torin 1] | 0.879 |
| COc1cccc2c1C(=O)c1c(O)c3c(c(O)c1C2=O)C[C@@](O)(C(=O)CO)C[C@@H]3O[C@H]1C[C@H](N)[C@@H](O)[C@H](C)O1 [Epirubicin Hydrochloride] | 0.986 |
| Clc1ccc(Nc2nnc(Cc3ccncc3)c3ccccc23)cc1 [Vatalanib dihydrochloride (PTK787)] | -0.0503 |
| COc1cc2nccc(Oc3ccc(NC(=O)C4(C(=O)Nc5ccc(F)cc5)CC4)cc3)c2cc1OC [XL-184 free base (Cabozantinib)] | 0.337 |
| C[C@@H](O[C@H]1OCCN(Cc2n[nH]c(=O)[nH]2)[C@H]1c1ccc(F)cc1)c1cc(C(F)(F)F)cc(C(F)(F)F)c1 [Aprepitant (MK-0869)] | 0.19 |
| COc1cc2c(cc1O)CC[C@@H]1[C@@H]2CC[C@]2(C)[C@@H](O)CC[C@@H]12 [2-Methoxyestradiol] | 0.814 |
| CNCc1ccc(-c2[nH]c3cc(F)cc4c3c2CCNC4=O)cc1 | 0.238 |
| CC[C@@]1(O)C(=O)OCc2c1cc1n(c2=O)Cc2cc3c(CN(C)C)c(O)ccc3nc2-1 [Topotecan HCl] | 0.985 |
| Nc1cc(C(F)(F)F)c(-c2cc(N3CCOCC3)nc(N3CCOCC3)n2)cn1 | 0.455 |
| CC(C)(C)c1ccc(S(=O)(=O)/C=C/C#N)cc1 | 0.533 |
| C[C@]1(c2nc3c(C(N)=O)cccc3[nH]2)CCCN1 [ABT-888 (Veliparib)] | 0.0852 |
| Cc1ccc(NC(=O)c2ccc(CN3CC[C@H](N(C)C)C3)c(C(F)(F)F)c2)cc1Nc1nccc(-c2cncnc2)n1 [Bafetinib (INNO-406)] | 0.226 |
| C[C@]12CC[C@@H]3c4ccc(O)cc4CC[C@H]3[C@@H]1CCC2=O [Estrone] | 0.209 |
| O=C(c1ccc(OCCN2CCCCC2)cc1)c1c(-c2ccc(O)cc2)sc2cc(O)ccc12 [Evista (Raloxifene Hydrochloride)] | -0.104 |
| CCN(CC)CCNC(=O)c1c(C)[nH]c(/C=C2\C(=O)Nc3ccc(F)cc32)c1C [Sunitinib Malate (Sutent)] | -0.033 |
| CCOc1ccc(Nc2nc(-c3c(C)nc4ccccn34)cs2)cc1 | 0.987 |
| C=CC(=O)N1CCC[C@@H](n2nc(-c3ccc(Oc4ccccc4)cc3)c3c(N)ncnc32)C1 | 0.845 |

| SMILES | growth inhibition by drug plus 177Lu-lilotomab satetraxetan |
| --- | --- |
| CS(=O)(=O)c1cccc(CNc2nc(Nc3ccc4c(c3)CCC(=O)N4)ncc2C(F)(F)F)c1 | 0.314 |
| CC(NC(=O)c1ccccc1/N=C/c1c(O)ccc2ccccc12)c1ccccc1 (stereo not drawn) [Sirtinol] | 0.101 |
| CN(Cc1cnc2nc(N)nc(N)c2n1)c1ccc(C(=O)N[C@@H](CCC(=O)O)C(=O)O)cc1 [Abitrexate (Methotrexate)] | 0.972 |
| OCCn1cc(-c2cnc3nnn(Cc4ccc5ncccc5c4)c3n2)cn1 | 0.176 |
| COc1cc(Nc2ncc(F)c(Nc3ccc4c(n3)NC(=O)C(C)(C)O4)n2)cc(OC)c1OC [R406(free base)] | 0.227 |
| COc1cccc2c1C(=O)c1c(O)c3c(c(O)c1C2=O)C[C@@](O)(C(=O)CO)C[C@@H]3O[C@H]1C[C@H](N)[C@H](O)[C@H](C)O1 [Doxorubicin (Adriamycin)] | 0.99 |
| CN(NC(=O)CC(=O)NN(C)C(=S)c1ccccc1)C(=S)c1ccccc1 [Elesclomol] | 0.987 |
| CN(C)CCOc1ccc(/C(=C(/CCCl)c2ccccc2)c2ccccc2)cc1 [Toremifene Citrate (Fareston, Acapodene)] | 0.312 |
| CN1CCN(CCOc2cc(OC3CCOCC3)c3c(Nc4c(Cl)ccc5c4OCO5)ncnc3c2)CC1 [Saracatinib (AZD0530)] | 0.1 |
| CC(C)C[C@H](NC(=O)[C@H](Cc1ccccc1)NC(=O)c1cnccn1)B(O)O [Bortezomib (Velcade)] | 0.988 |
| Cn1cncc1[C@@](N)(c1ccc(Cl)cc1)c1ccc2c(c1)c(-c1cccc(Cl)c1)cc(=O)n2C [Tipifarnib (Zarnestra)] | 0.882 |
| COC(=O)c1ccc2c(C(=Nc3ccc(N(C)C(=O)CN4CCN(C)CC4)cc3)c3ccccc3)c(O)[nH]c2c1 [BIBF1120 (Vargatef)] | -0.00489 |
| CC[C@@H]1/C=C(\C)C[C@H](C)C[C@H](OC)[C@H]2O[C@@](O)(C(=O)C(=O)N3CCCC[C@H]3C(=O)O[C@H](/C(C)=C/[C@@H]3CC[C@H](Cl)[C@H](OC)C3)[C@H](C)[C@@H](O)CC1=O)[C@H](C)C[C@@H]2OC [Pimecrolimus] | 0.447 |
| CN(C)CCOc1ccc(-c2nc(-c3ccncc3)c(-c3ccc4c(c3)CC/C4=N\O)[nH]2)cc1 | 0.259 |
| COc1ccc(CCN2CCN(CCCc3ccccc3)CC2)cc1OC | 0.127 |
| CNC(=O)c1cc(Oc2ccc(NC(=O)Nc3cc(C(C)(C)C)nn3-c3ccc4ncccc4c3)c(F)c2)ccn1 [DCC-2036 (Rebastinib)] | 0.293 |
| CCC(C)(C)C(=O)O[C@H]1C[C@@H](C)C=C2C=C[C@H](C)[C@H](CC[C@@H]3C[C@@H](O)CC(=O)O3)[C@H]21 [Simvastatin (Zocor)] | 0.0898 |
| CCc1ccc(CCOc2ccc(CC3SC(=O)NC3=O)cc2)nc1 (stereo not drawn) [Pioglitazone (Actos)] | 0.192 |
| O=C(O)C(Cc1c[nH]c2ccccc12)N1C(=O)c2ccccc2C1=O (stereo not drawn) | -0.0481 |
